The nature of assay [1]: qHTS assay to identify small molecule agonists of the vitamin D receptor (VDR) signaling pathway - cell viability counter screen (AID 743224; active = well fitted curve in the direction sought with a large enough effect in the repeat runs; an effect the other way counts as inactive or inconclusive; also: series mostly up to about 63 µM; nearly all actives have a fitted effect of over 50% in size). The method, boiled down:
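Compounds were pin-transferred onto VDR-bla cells plated 4 h earlier; following 16 h incubation at 37C, cell viability was quantified by CellTiter-Glo luminescence after 30 min at room temperature.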
For orientation: qHTS replaces the single test concentration by a dilution series.

The nature of assay [2]: qHTS assay to identify small molecule antagonists of the vitamin D receptor (VDR) signaling pathway - cell viability counter screen (AID 743225; active = well fitted curve in the direction sought with a large enough effect in the repeat runs; an effect the other way counts as inactive or inconclusive; also: nearly all actives have a fitted effect of over 50% in size). In short, it runs like this: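 Cells (VDR-UAS-bla HEK 293T) are plated, rested 4 h at 37C, dosed with compound and 3 nM final 1-alpha,25-dihydroxy vitamin D3, and incubated 16 h. Viability is taken from CellTiter-Glo luminescence in the reporter wells.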

Assay [3] in a line: qHTS assay to identify small molecule agonists of the NFkB signaling pathway (AID 1159509; active = well fitted curve in the direction sought with a large enough effect in the signal ratio in the repeat runs, not every such curve was filed as active; the % refers to the signal ratio; also: series mostly up to about 61 µM). The method, boiled down:
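Readout: FRET fluorescence, 405 nm excitation, 460/530 nm emission; beta-lactamase expression disrupts FRET. Cells: ME-180 stably carrying NF-kB-driven bla reporter. Compound exposure 5 hr, 37 C, 5% CO2.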

Assay [4] in a line: qHTS assay to identify small molecule agonists of the NFkB signaling pathway - cell viability counter screen (AID 1159515). Also: series mostly up to about 61 µM; nearly all actives have a fitted effect of over 55% in size. In short, it runs like this: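 Parallel cytotoxicity counter screen in ME-180 cells carrying an NFkB-response-element beta-lactamase reporter, 2,000 cells/well. Compound exposure lasted 5 hr at 37 C, 5% CO2. Cell viability was quantified by CellTiter-Glo luminescence.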

Assay [5] in a line: qHTS assay to identify small molecule agonists of the endoplasmic reticulum stress response signaling pathway (AID 1159516; active = well fitted activation curve with a large enough effect in the signal ratio in the repeat runs, not every such curve was filed as active; the % refers to the signal ratio). In short, it runs like this:
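Using a HeLa line with an ESRE-driven beta-lactamase gene, agonist activity was measured by FRET substrate fluorescence (460 and 530 nm emission) after cells were treated with compounds for 5 hr at 37 C and 5% CO2.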

Assay [6] can be described thus: qHTS assay to identify small molecule agonists of the endoplasmic reticulum stress response signaling pathway - cell viability counter screen (AID 1159517).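 Also: HeLa cells carrying an ER stress response element beta-lactamase reporter; series mostly up to about 61 µM; nearly all actives have a fitted effect of over 50% in size.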 The method, boiled down: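 After overnight attachment, ESRE-bla HeLa cells were treated with Tox21 library compounds for 5 hr. CellTiter-Glo luminescence, read 30 min post-addition at room temperature, reported viability.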

Assay [7] can be described thus: qHTS assay to identify small molecule antagonists of the retinoid-related orphan receptor gamma (ROR-gamma) signaling pathway - cell viability counter screen (AID 1159520; active = well fitted curve in the direction sought with a large enough effect in the repeat runs; an effect the other way counts as inactive or inconclusive; also: nearly all actives have a fitted effect of over 50% in size). In short, it runs like this:
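Cytotoxicity was read from cellular ATP (CellTiter-Glo luminescence) after 16 hr at 37 C with 1 uM doxycycline induction. The inducer was added 2 hr after compound transfer to Tet-on ROR gamma CHO cells.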

Assay [8] deals with Nuclear receptor ROR-gamma (Homo sapiens) (UniProt P51449). Put plainly: qHTS assay to identify small molecule antagonists of the retinoid-related orphan receptor gamma (ROR-gamma) signaling pathway (AID 1159521; active = well fitted curve in the direction sought with a large enough effect in the repeat runs; an effect the other way counts as inactive or inconclusive; also: nearly all actives have a fitted effect of over 50% in size; also: potency is read from the fitted curve at half-maximal effect). In short, it runs like this: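 RORγ antagonism is scored from reduced reporter luminescence in Tet-on CHO cells. Induction used 1 uM final doxycycline hyclate for 16 h at 37 C, following a 2 h compound exposure.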

Assay [9] is described as follows: qHTS assay to identify small molecule agonists of the AP-1 signaling pathway - cell viability counter screen (AID 1159525). Also: nearly all actives have a fitted effect of over 55% in size. The method, boiled down: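 Intracellular ATP by Cell Titer Glo luminescence (30 min, RT) in the same ME-180 AP-1-bla wells after the 5 h compound exposure at 37 °C. Normalised to tetra n-octyl ammonium bromide and DMSO controls.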
Assay [10] can be described thus: qHTS assay to identify small molecule agonists of the AP-1 signaling pathway (AID 1159526).

The record followed here is PubChem BioAssay (Tox21).

Records with an inconclusive call do not appear. A number with no mark means an inactive call. Activity calls are given as the source filed them. Unless noted, calls follow the shape of the full dose curve.

As for `COC(C(=O)O)c1ccccc1` (stereo unspecified), the compound was classed as inactive in [1], in [2], in assay [3], in assay [4], in assay [5] and in assay [6]. Moreover, in [9], the compound was classed as inactive. Moreover, the Potency entry in assay [7], in assay [8] and in assay [10] was “inactive” throughout.

As to `CCCCC1CCCCC(=O)O1` (stereo unspecified), the outcome in [1], in [2], in [3], in assay [4], in assay [5] and in assay [6] was inactive. The compound was called inactive in assay [9]. Moreover, the Potency entry in assay [7], in assay [8] and in [10] was “inactive” in each case.

For the compound `C#CC(C)(O)CC(C)C` (stereo unspecified), the outcome in [1], in assay [3], in assay [4], in [5], in assay [6] and in [9] was inactive. Also, the Potency result in [7], in assay [8] and in [10] was “inactive” in each case.

For `O=C(O)c1ccc[n+]([O-])c1`, the call in assay [1], in assay [2], in assay [3], in assay [4], in [5] and in assay [6] was inactive. Besides, the result in assay [9] was inactive. Moreover, the Potency entry in assay [7], in [8] and in [10] was “inactive” in each case.

As to `O=S(=O)(c1cccc2cnccc12)N1CCCNCC1`, the result in assay [1], in [3], in assay [4], in assay [5], in assay [6] and in assay [9] was inactive. Further, the Potency result in [7], in [8] and in assay [10] was “inactive” each time.

On to `NC(CS)C(=O)O` (stereo unspecified), for which the compound was called inactive in assay [1], in [3], in assay [4], in [5], in assay [6] and in assay [9]. In addition, the Potency entry in [7], in [8] and in [10] was “inactive” in each case.

For `CO[Si](CCCNCCC[Si](OC)(OC)OC)(OC)OC`, the compound was called inactive in assay [1], in assay [2], in assay [3], in [4], in assay [5] and in [6]. Further, the compound was called inactive in assay [9]. Further, the Potency result in assay [7], in [8] and in [10] was “inactive” throughout.

On to `CCCC(=O)O[C@]1(C(=O)CCl)[C@@H](C)C[C@H]2[C@@H]3CCC4=CC(=O)C=C[C@]4(C)[C@@]3(F)C(=O)C[C@@]21C`, for which the compound was classed as inactive in [1], in assay [3], in [4], in [5], in assay [6] and in [9]. In addition, the Potency entry in assay [7] and in [10] was “inactive” in each case. Further, the Potency in assay [8] was 10.6 µM (active).

Consider `CCCCCCCCCCCCCCCCCCOCC(O)CO` (stereo unspecified), for which the result in assay [1], in assay [3], in assay [4], in assay [5], in assay [6] and in assay [9] was inactive. In addition, the Potency entry in assay [7], in assay [8] and in assay [10] was “inactive” in each case.

On to `Cc1nccn1CC1CCc2c(c3ccccc3n2C)C1=O` (stereo unspecified), for which the outcome in assay [1], in assay [2], in [3], in assay [4], in assay [5] and in assay [6] was inactive. The compound was classed as inactive in assay [9]. The Potency entry in assay [7], in [8] and in assay [10] was “inactive” throughout.

`Oc1ccc2c(c1)OC[C@@H](N1CCC(O)(c3ccc(F)cc3)CC1)[C@H]2O`: the outcome in [1], in assay [2], in assay [3], in assay [4], in assay [5] and in assay [6] was inactive. Also, the outcome in assay [9] was inactive. Also, the Potency entry in assay [7], in assay [8] and in assay [10] was “inactive” throughout.

In the case of `C#CC(O)CCCCC` (stereo unspecified), the call in assay [1], in assay [2], in [3], in assay [4], in assay [5] and in assay [6] was inactive. In addition, the compound was called inactive in assay [9]. For the same compound, the Potency result in assay [7], in assay [8] and in assay [10] was “inactive” throughout.

As to `N[C@@H](CS)C(=O)O`, the call in assay [1], in assay [2], in assay [3], in assay [4], in assay [5] and in [6] was inactive. Also, the result in assay [9] was inactive. In addition, the Potency result in assay [7], in assay [8] and in [10] was “inactive” each time.

As for `CC(C)c1ccc2oc3nc(N)c(C(=O)O)cc3c(=O)c2c1`, the call in assay [1], in assay [3], in assay [4], in [5], in assay [6] and in assay [9] was inactive. Also, the Potency entry in assay [7], in assay [8] and in [10] was “inactive” each time.

For `Nc1cc(N)cc(C(=O)O)c1`, the result in assay [1], in assay [2], in [3], in assay [4], in assay [5] and in assay [6] was inactive. Besides, in assay [9], the call was inactive. Further, the Potency entry in [7], in [8] and in assay [10] was “inactive” each time.

As to `CC(=O)OC(C)(C)C`, the compound was classed as inactive in assay [1], in assay [2], in assay [3], in assay [4], in [5] and in assay [6]. In assay [9], the compound was called inactive. In addition, the Potency entry in assay [7], in assay [8] and in assay [10] was “inactive” in each case.

`CC(C)(C)C(=O)/C=C/c1ccc(Cl)cc1`: the compound was classed as inactive in assay [1], in [3], in [4], in assay [5], in [6] and in [9]. Moreover, the Potency entry in [7], in [8] and in assay [10] was “inactive” throughout.

`COc1cccc(Br)c1`: the compound was classed as inactive in assay [1], in [3], in assay [4], in assay [5], in assay [6] and in assay [9]. Also, the Potency entry in [7], in assay [8] and in assay [10] was “inactive” throughout.

Take `CCOC(=O)Cn1c(=O)sc2cccc(Cl)c21`: the call in assay [1], in [3], in [4], in [5], in assay [6] and in [9] was inactive. In addition, the Potency entry in assay [7], in assay [8] and in assay [10] was “inactive” each time.
